JMJD2A Tudor inh = JMJD2A Tudor domain (human) inhibition; O75164; AlphaScreen JMJD2A-Tudor / H3K4me3 peptide binding; Potency, µM (highest dose often 114 µM), without a hit: at the highest dose activity change, negative = inhibition, usual class: inhibitors; 390,000 compounds, 4.4% hits; AID 504339; further: on the % scale 0 is the no-effect control and ±100 the full control effect; nearly all actives have a fitted effect of over 50% in size
G9a block = blocks human histone lysine methyltransferase G9a. Q96KQ7. G9a H3K9 monomethylation, AlphaScreen, 2 h. Potency, µM (series often up to 102 µM), for the others: top-dose activity, negative = inhibition, usual class: inhibitors. 350,000 compounds, 8.8% hits. AID 504332; further: on the % scale 0 is the no-effect control and ±100 the full control effect; nearly all actives have a fitted effect of over 75% in size
Target sequence (Q96KQ7 913-1193 limits assumed): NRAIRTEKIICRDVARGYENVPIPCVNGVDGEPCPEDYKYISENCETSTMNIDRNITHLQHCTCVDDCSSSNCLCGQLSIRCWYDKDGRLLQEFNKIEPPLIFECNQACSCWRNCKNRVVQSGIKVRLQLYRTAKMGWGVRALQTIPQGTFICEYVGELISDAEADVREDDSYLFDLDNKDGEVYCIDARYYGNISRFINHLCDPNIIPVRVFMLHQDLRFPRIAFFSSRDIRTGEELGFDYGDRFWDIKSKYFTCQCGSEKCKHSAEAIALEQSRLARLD
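Methyltransferase reactions run at room temperature for 2 h (20 nM enzyme, 500 nM biotin-H3K9 peptide, 20 uM SAM) after a 15 min compound preincubation; product detected by AlphaScreen beads and anti-H3K9me1 antibody.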
HP1b binding inh = HP1-beta chromodomain-methylated histone interaction inhibition | AlphaScreen HP1-beta / biotin-H3K9me3 peptide binding | 390,000 compounds, 0.56% hits | Potency, µM (doses to about 114 µM), for the others: at the top dose activity change, negative = inhibition, most hits filed as inhibitors | P83916; further: nearly all actives have a fitted effect of over 70% in size
Target sequence (P83916 whole entry, looked up): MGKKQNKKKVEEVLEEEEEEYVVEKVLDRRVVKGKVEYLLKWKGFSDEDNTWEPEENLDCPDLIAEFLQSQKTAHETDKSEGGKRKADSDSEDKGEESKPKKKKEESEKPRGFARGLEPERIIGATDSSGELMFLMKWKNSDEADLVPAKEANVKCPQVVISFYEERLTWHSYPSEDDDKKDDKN
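HP1-beta protein (50 nM final) preincubated 30 min at room temperature with biotinylated H3(1-18)K9me3 peptide (50 nM) in PBS pH 7.4, 0.01% Tween-20, then compound added for 30 min. AlphaScreen streptavidin donor/nickel chelate acceptor beads (10 ug/mL final), 30 min dark, luminescence read.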
BAZ2B block = inhibitors of human BAZ2B bromodomain. Potency, µM (top dose mostly 114 µM), without a hit: top-dose activity change, negative = inhibition, usual class: inhibitors. 360,000 compounds, 4.4% hits. Q9UIF8. AlphaScreen BAZ2B-H3K14Ac peptide displacement; further: on the % scale 0 is the no-effect control and ±100 the full control effect; nearly all actives have a fitted effect of over 60% in size
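Complex of BAZ2B and biotin-H3K14Ac (50 nM apiece) forms over 30 min at RT, then faces library compounds up to 110 uM for another 30 min; AlphaScreen beads added, 20 min dark incubation, luminescence read.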
Sfp inh = blocks B. subtilis Sfp PPTase activity; Q9F4F7; Biochemical Sfp PPTase activity, qHTS; 310,000 compounds, 3.5% hits; Potency, µM, without a hit: largest response in the series, negative = inhibition, most hits filed as inhibitors;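 further: the enzyme is Sfp with the accession as filed and its product quenches rhodamine fluorescence; 0% = enzyme reaction without inhibitor and -100% = no enzyme wells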
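Step 1, compound plus 15 nM Sfp-PPTase, 15 min, room temperature. Step 2, add rhodamine-CoA (5 uM) and BHQ-2-YbbR (12.5 uM). Step 3, read 525/598 nm fluorescence at 0 and 30 min.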
Active calls of the source: *; ? = inconclusive; / = not tested or not shown; ! = not confirmed by another sample; [ ] = dose if it differs, or a comment. Sampled rows, rich in hits. Any-hit rate of the full collection: about 12%. The call rests on the fitted dose curve; in most records, active means well fitted curve in the direction sought with a large enough effect; inconclusive means small, poorly fitted or top-dose-only effect, or another doubt; inactive means no such curve, though single readings can be large; an effect the other way counts as inactive or inconclusive. Potency means the concentration at half of the fitted maximal effect.

SMILES	JMJD2A Tudor inh	G9a block	HP1b binding inh	BAZ2B block	Sfp inh
COc1ccc(CN(C)CC(=O)Nc2ccccc2C(F)(F)F)cc1	30%	60%	106%	8%	6%
Cc1c(N=Nc2ccc(O)cc2)c(=O)n(-c2ccccc2)n1C	-22%	-1%	14%	?	13%
O=C(Nc1ccc(Cl)cc1)N1CCN(c2ccc3nnc(-c4ccc(F)cc4)n3n2)CC1	-17%	6%[59 µM]	13%	11%	-10%
C[C@H]1CN([C@@H](C)CO)C(=O)c2cccc(NC(=O)c3ccc(-c4nccs4)cc3)c2O[C@@H]1CN(C)C(=O)NC1CCCCC1	-18%	/	37%	/	/
COc1cccc(C2C3=C(N=c4s/c(=C\c5ccc(OCC(=O)O)cc5)c(=O)n42)c2ccccc2CC3)c1 (centres undefined)	45µM*	20µM*	-11%	50µM*	56µM*
O=C(CBr)Nc1c2c(nn1-c1ccccc1)CSC2	-27%	22µM*	34%[57 µM]	-15%[57.1 µM]	-14%
CC(C)c1ccc(N(CC(=O)NCc2ccco2)C(=O)CCC(=O)Nc2ccccn2)cc1	-3%	25µM*	31%	-2%	12%
Cc1ccc(C(=O)NC(c2ccccc2)C(Cl)Cl)cc1 (centres undefined)	5%	50µM*	46%	-1%	-9%
OC(COc1ccccc1)CSc1ncn[nH]1 (centres undefined)	-9%	13%[12.7 µM]	26%	7%	6%
O=C(NNc1c(F)c(F)cc(F)c1F)c1ccc(Cl)nc1	-5%	50µM*	25%	-21%	12%
C(=N\Nc1nc2ccccc2[nH]1)/c1c[nH]c2ccccc12	45µM*	4%[59 µM]	?	45µM*	?
O=C(CSc1nnc(NC(=O)C2CC(=O)N(c3ccccc3)C2)s1)NC1CCCC1 (centres undefined)	-3%	1%	14%	2%	9%
O=C(NCc1cccc(Cl)c1)NCc1cccc(Cl)c1	-9%	6%[59 µM]	7%	-4%	6%
O=C1CCCCC1Sc1nnc(Cc2cccs2)n1CCc1ccccc1 (centres undefined)	79µM*	-25%[59 µM]	-23%	-8%	-14%
Cc1c(CC(=O)N2CCCCC2)c(=O)oc2c(C)c3occ(C(C)(C)C)c3cc12	-17%	1%[59 µM]	32%	3%	/
O=C(O)c1cccnc1-c1ncccc1C(=O)O	?	56µM*	-1%	-39%	?
CCN(CC)CCNC(=O)Cn1nc(-c2ccccc2)c2ccccc2c1=O	0%	-11%	33%	1%	28%
CCC1=NN(C(=O)COc2ccccc2)C(O)(c2ccc(Br)cc2)C1 (centres undefined)	-22%	/	29%	14%	?
CSc1cccc(NC(=O)CN(C)S(=O)(=O)c2ccc3c(c2)n(C)c(=O)c(=O)n3C)c1	-15%	1µM*	34%	-19%	/
O=C(CCN1CCOCC1)c1ccc(Cl)cc1	?	11µM*	0%	-21%	-13%
Clc1ccccc1OCCCn1ccnc1	18µM*	25µM*	?	79µM*	-6%
CC(=O)c1cccc(NC(=O)Cn2cc3c(n2)CCCC3)c1	-3%	-11%	51%	-9%	7%
O=C(N/N=C/c1cc(Cl)cc([N+](=O)[O-])c1O)c1ccccc1NS(=O)(=O)c1cccs1	56µM*	/	?	-37%	8%
CCc1cccc2c(C(=O)CN3C(=O)NC4(CCCCCC4)C3=O)c[nH]c12	-8%	?	25%	4%	/
CC1CN(C2=N/C(=C/c3ccc4c(c3)OCO4)C(=O)N2)CC(C)O1 (centres undefined)	1%	/	37%	13%	8%
SMILES	JMJD2A Tudor inh	G9a block	HP1b binding inh	BAZ2B block	Sfp inh
Cc1ccc(S(=O)(=O)NC(=O)c2ccc(-c3ccc(C)c4ccccc34)o2)cc1	45µM*	50µM*	-2%	?	-3%
CCN1CCN(C(=S)Nc2ccc3nc(N4CCN(CC)CC4)cc(C)c3c2)CC1	-25%	20µM*	13%	-4%	6%
CCOC(=O)C1CCN(Cc2cccc(Oc3ccc(Cl)cc3)c2)CC1	28µM*	?	-30%	?	-26%
Cc1nc(N)sc1N=Nc1ccc(Br)cc1	?	?	-33%	25µM*	-14%
NC(=O)c1ccccc1NC(=O)CCCc1ccccc1	-12%	-4%[0.501 µM]	17%	3%	19%
CCOc1ccccc1N1CCN(c2nc(N)c(C#N)c(CC#N)c2C#N)CC1	-30%	?	6%	?	16µM*
CN(C)S(=O)(=O)c1ccc(C(=O)NCc2ccc3[nH]c4c(c3c2)CCCC4)cc1	?	45µM*	-10%	?	8%
O=S(=O)(c1ccccc1)c1nc(-c2cccs2)oc1NCC1CCCO1 (centres undefined)	?	32µM*	24%	-5%	56µM*
Cc1c(C(=O)O)cccc1-n1c(C)cc(/C=N/Nc2ccc([N+](=O)[O-])cn2)c1C	-2%[11.4 µM]	45µM*	-29%	45µM*	32µM*
CCN(CC)C(=O)C1CCCN(Cc2ccc(OC)c(C)c2C)C1 (centres undefined)	1.6µM*	?	?	71µM*	50µM*
CCOc1ccc(-n2nc3ccc(NC(=O)c4cccc(F)c4)cc3n2)cc1	-6%	4%[59 µM]	46%	-16%	/
Cn1nnc2cc(C(=O)N3CCN(c4ccccn4)CC3)ccc21	-12%	18µM*	-2%	4%	21%
CN(C)c1ccc(/C=C2/C=C(c3ccc4c(c3)CCCC4)OC2=O)cc1	2.5µM*	-17%[59 µM]	?	?	-3%
O=C(O)C(=O)/C(=C\c1cccc(Cl)c1)c1ccc2ccccc2n1	?	22µM*	29%	79µM*	-22%
O=C(NCCN1CCN(C(=O)c2ccc(Br)cc2)CC1)c1ccc(Br)cc1	-21%	1%	39%	-5%	8%
O=C(NCC(=O)N(Cc1cccs1)C(C(=O)NC1CCCCC1)c1ccco1)c1ccco1 (centres undefined)	-15%	11%[59 µM]	25%	6%	-21%
O=C(NC(=S)Nc1cccc(Cl)c1Cl)C1CC1	-2%	/	30%	-12%	-4%
C(=C\c1ccncc1)/c1ccncc1	-4%[11.4 µM]	12%	1%	-6%	14%
O=C(CSc1n[nH]c(=O)[nH]c1=O)Nc1ccc2c(c1)C(=O)c1ccccc1C2=O	?	/	11µM*	50µM*	-17%
Cc1ccccc1NC1c2ccccc2C(=O)N1Cc1ccco1 (centres undefined)	-32%	45µM*	16%	?	28µM*
CCc1nnc(N/N=C/c2ccc(-c3ccc([N+](=O)[O-])cc3)o2)n1N	-31%	?	6%	?	?
COc1ccccc1C(=O)NCCc1csc(-c2ccc(C(F)(F)F)cc2)n1	17%	29%[59 µM]	69%[57 µM]	85%	/
Cc1ccc(-c2noc(-c3ccccc3NC(=O)C3CC(=O)N(c4ccccc4C)C3)n2)cc1 (centres undefined)	-13%	-35%[59 µM]	48%	-6%	/
COC(=O)CSc1nnc(CNC(=O)c2ccccc2F)n1-c1ccc(F)cc1	-9%	6%	28%	-7%	6%
CCOC(=O)c1cccc(NC(=O)/C=C/c2ccc3c(c2)OCO3)c1	1%[57.1 µM]	9%[59 µM]	34%	5%	79µM*

Bioassay records from PubChem.
